Assay results: PubChem BioAssay AID1159580 (chemical genetic matrix, 2015)
Screen size: about 5,500 compounds; about 2,000 (36%) were called active. Inconclusive results (about 18%) are left out. Rule as the data show it: active = normalized growth mostly below about 0.91 (no sharp cut-off); inconclusive = no clear call, values can overlap the other calls; inactive = mostly above about 0.92. The list shows a part of the results.

Test: chemical genetic growth profiling, strain panel (AID 1159580);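 also: tested at 20 µM; growth read once vehicle control cultures reached saturation at 30 °C; 1 = growth at the plate median or of vehicle wells; lower values mean less growth of the strain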
Details: growth OD

Measured: normalized growth

NC[C@H]1O[C@H](O[C@H]2[C@H](O)[C@@H](O[C@H]3O[C@H](CO)[C@@H](O)[C@H](N)[C@H]3O)[C@H](N)C[C@@H]2N)[C@H](N)C[C@@H]1O
inactive: S. cerevisiae deletion strains, locus YJR075W, strain HOC1, hits give low values 1.01 | S. cerevisiae deletion strains, locus YKL009W, strain mrt4, hits give low values 1.02 | S. cerevisiae deletion strains, locus YKL068W, hits give low values 0.998 | S. cerevisiae deletion strains, locus YKL085W, strain MDH1 (second series), hits give low values 1 | S. cerevisiae deletion strains, locus YKL085W, strain MDH1, hits give low values 1 | S. cerevisiae deletion strains, locus YKL160W, strain elf1, hits give low values 0.959 | S. cerevisiae deletion strains, locus YKL190W, strain CNB1, hits give low values 0.994 | S. cerevisiae deletion strains, locus YKR001C, strain vps1, hits give low values 0.968 | S. cerevisiae deletion strains, locus YKR026C, strain gcn3, hits give low values 1.02 | S. cerevisiae deletion strains, locus YKR091W, strain srl3, hits give low values 1.01 | S. cerevisiae deletion strains, locus YLL001W, strain dnm1, hits give low values 0.987 | S. cerevisiae deletion strains, locus YLL026W, hits give low values 1.01 | S. cerevisiae deletion strains, locus YLL041C, strain sdh2, hits give low values 1.01 | S. cerevisiae deletion strains, locus YLR027C, strain aat2, hits give low values 1 | S. cerevisiae deletion strains, locus YLR039C, strain RIC1, hits give low values 1.01 | S. cerevisiae deletion strains, locus YLR058C, strain SHM2, hits give low values 0.994 | S. cerevisiae deletion strains, locus YLR102C, strain apc9, hits give low values 1.01 | S. cerevisiae deletion strains, locus YLR113W, strain HOG1, hits give low values 0.978 | S. cerevisiae deletion strains, locus YLR221C, strain rsa3, hits give low values 0.998 | S. cerevisiae deletion strains, locus YLR258W, strain gsy2, hits give low values 1.01 | S. cerevisiae deletion strains, locus YLR262C, strain YPT6 (second series), hits give low values 0.973 | S. cerevisiae deletion strains, locus YLR262C, strain YPT6, hits give low values 1.05 | S. cerevisiae deletion strains, locus YLR268W, strain sec22, hits give low values 1.04 | S. cerevisiae deletion strains, locus YLR320W, strain mms22, hits give low values 1 | S. cerevisiae deletion strains, locus YLR330W, strain CHS5, hits give low values 1.01 | S. cerevisiae deletion strains, locus YLR342W, strain FKS1 (second series), hits give low values 1.02 | S. cerevisiae deletion strains, locus YLR342W, strain FKS1, hits give low values 1.01 | S. cerevisiae deletion strains, locus YLR357W, strain rsc2, hits give low values 0.991 | S. cerevisiae deletion strains, locus YLR370C, strain arc18, hits give low values 1.03 | S. cerevisiae deletion strains, locus YLR371W, strain rom2, hits give low values 1.02 | S. cerevisiae deletion strains, locus YLR384C, strain iki3, hits give low values 1.02 | S. cerevisiae deletion strains, locus YLR418C, strain cdc73, hits give low values 0.986 | S. cerevisiae deletion strains, locus YML016C, strain PPZ1, hits give low values 0.996 | S. cerevisiae deletion strains, locus YML032C, strain rad52, hits give low values 1.02 | S. cerevisiae deletion strains, locus YML120C, strain ndi1, hits give low values 1.01 | S. cerevisiae deletion strains, locus YML124C, strain tub3, hits give low values 1.01 | S. cerevisiae deletion strains, locus YMR058W, strain fet3, hits give low values 1 | S. cerevisiae deletion strains, locus YMR078C, strain ctf18, hits give low values 1.01 | S. cerevisiae deletion strains, locus YMR125W, strain sto1, hits give low values 1.01 | S. cerevisiae deletion strains, locus YMR129W, hits give low values 1.01 | S. cerevisiae deletion strains, locus YMR205C, strain PFK2, hits give low values 0.965 | S. cerevisiae deletion strains, locus YMR223W, strain ubp8, hits give low values 0.988 | S. cerevisiae deletion strains, locus YMR231W, strain pep5, hits give low values 0.996 | S. cerevisiae deletion strains, locus YMR307W, strain GAS1, hits give low values 1.01 | S. cerevisiae deletion strains, locus YNL067W, strain RPL9B, hits give low values 0.99 | S. cerevisiae deletion strains, locus YNL071W, strain lat1, hits give low values 1.01 | S. cerevisiae deletion strains, locus YNL128W, strain TEP1, hits give low values 0.995 | S. cerevisiae deletion strains, locus YNL153C, strain GIM3, hits give low values 0.994 | S. cerevisiae deletion strains, locus YNL183C, strain NPR1, hits give low values 0.933 | S. cerevisiae deletion strains, locus YNL209W, strain ssb2, hits give low values 1.01 | S. cerevisiae deletion strains, locus YNL233W, strain BNI4, hits give low values 1.01 | S. cerevisiae deletion strains, locus YNL248C, strain rpa49, hits give low values 0.956 | S. cerevisiae deletion strains, locus YNL250W, strain rad50, hits give low values 1.01 | S. cerevisiae deletion strains, locus YNL271C, strain bni1, hits give low values 1 | S. cerevisiae deletion strains, locus YNL298W, strain CLA4, hits give low values 0.998 | S. cerevisiae deletion strains, locus YNL307C, strain MCK1, hits give low values 1.01 | S. cerevisiae deletion strains, locus YNL322C, strain KRE1 (second series), hits give low values 1 | S. cerevisiae deletion strains, locus YNL322C, strain KRE1, hits give low values 1.01 | S. cerevisiae deletion strains, locus YNR049C, strain mso1, hits give low values 1.02 | S. cerevisiae deletion strains, locus YNR052C, strain pop2, hits give low values 1.01 | S. cerevisiae deletion strains, locus YOL006C, strain TOP1, hits give low values 1.02 | S. cerevisiae deletion strains, locus YOL012C, strain htz1 1.38 | S. cerevisiae deletion strains, locus YOL147C, strain pex11, hits give low values 1.01 | S. cerevisiae deletion strains, locus YOR001W, strain rrp6, hits give low values 1.05 | S. cerevisiae deletion strains, locus YOR061W, strain CKA2, hits give low values 1.01 | S. cerevisiae deletion strains, locus YOR069W, strain VPS5, hits give low values 1.01 | S. cerevisiae deletion strains, locus YOR070C, strain gyp1, hits give low values 1.02 | S. cerevisiae deletion strains, locus YOR080W, strain dia2, hits give low values 1.01 | S. cerevisiae deletion strains, locus YOR083W, strain WHI5, hits give low values 0.959 | S. cerevisiae deletion strains, locus YOR106W, strain vam3, hits give low values 0.964 | S. cerevisiae deletion strains, locus YOR136W, strain idh2, hits give low values 0.993 | S. cerevisiae deletion strains, locus YOR144C, strain elg1, hits give low values 1.01 | S. cerevisiae deletion strains, locus YOR184W, strain ser1, hits give low values 0.99 | S. cerevisiae deletion strains, locus YOR231W, strain MKK1, hits give low values 0.971 | S. cerevisiae deletion strains, locus YOR265W, strain rbl2, hits give low values 1.03 | S. cerevisiae deletion strains, locus YOR270C, strain vph1, hits give low values 0.943 | S. cerevisiae deletion strains, locus YOR290C, strain snf2, hits give low values 0.987 | S. cerevisiae deletion strains, locus YOR316C, strain cot1, hits give low values 1.01 | S. cerevisiae deletion strains, locus YPL051W, strain arl3, hits give low values 0.988 | S. cerevisiae deletion strains, locus YPL055C, strain LGE1, hits give low values 0.974 | S. cerevisiae deletion strains, locus YPL078C, strain atp4, hits give low values 0.959 | S. cerevisiae deletion strains, locus YPL106C, strain sse1, hits give low values 1.03 | S. cerevisiae deletion strains, locus YPL240C, strain hsp82, hits give low values 1.02 | S. cerevisiae deletion strains, locus YPL256C, strain CLN2, hits give low values 0.968 | S. cerevisiae deletion strains, locus YPR119W, strain clb2, hits give low values 1.01 | S. cerevisiae deletion strains, locus YPR141C, strain kar3, hits give low values 1.01 | S. cerevisiae deletion strains, locus YPR163C, strain tif3, hits give low values 1.02 | S. cerevisiae deletion strains, locus YPR167C, strain met16, hits give low values 1.01 | S. cerevisiae deletion strains, strain wtn01, hits give low values 1.01 | S. cerevisiae strains, strain wild type, hits give low values 0.998
